Assay outcomes: PubChem, National Center for Advancing Translational Sciences (NCATS)
A selection: hits, their analogues and other compounds. The true share with any hit is near 8.7%.
JMJD2A Tudor = blocks the human JMJD2A Tudor domain. hit rate 4.4% among 390,000. AlphaScreen JMJD2A-Tudor / H3K4me3 peptide binding. AID 504339. Potency, µM (highest dose often 114 µM), for the others: top-dose activity change, negative = inhibition, most hits filed as inhibitors; also: % is scaled to controls: 0 for no effect and ±100 for the full control effect; nearly all actives have a fitted effect of over 50% in size
BAZ2B block = BAZ2B (human) inhibition | AlphaScreen BAZ2B-H3K14Ac peptide displacement | Potency, µM (highest dose often 114 µM), for the others: at the highest dose activity change, negative = inhibition, most hits filed as inhibitors | hit rate 4.4% among 360,000 | AID 504333; also: % is scaled to controls: 0 for no effect and ±100 for the full control effect; nearly all actives have a fitted effect of over 60% in size
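Inhibition is scored as reduced AlphaScreen emission. The BAZ2B/b-H3(5-23)K14Ac complex (50 nM each) in PBS pH 7.4, 0.01% Tween-20 meets compound (up to 110 uM) for 30 min at RT before bead addition.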
Sfp PPTase inh = inhibitors of Bacillus subtilis Sfp phosphopantetheinyl transferase | Potency, µM, for the others: largest response in the series, negative = inhibition, hits mostly inhibitors | Q9F4F7 | hit rate 3.5% among 310,000 | AID 1490 | Biochemical Sfp PPTase activity, qHTS;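 also: the enzyme is Sfp with the accession as filed and its product quenches rhodamine fluorescence; 0% = enzyme reaction without inhibitor and -100% = no enzyme wells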
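Reaction rates are the 30-min fluorescence difference (ex 525, em 598 nm) in wells containing 15 nM Sfp, 5 uM rhodamine-CoA and 12.5 uM BHQ-2-YbbR at pH 7.6 with 10 mM MgCl2.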
G9a inh = blocks human histone lysine methyltransferase G9a; Q96KQ7; G9a H3K9 monomethylation, AlphaScreen, 2 h; Potency, µM (series often up to 102 µM), inactives show at the top dose activity, negative = inhibition, usual class: inhibitors; hit rate 8.8% among 350,000; AID 504332; also: % is scaled to controls: 0 for no effect and ±100 for the full control effect; nearly all actives have a fitted effect of over 75% in size
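G9a (20 nM) was preincubated 15 min with compound, then reacted 2 h at room temperature with 500 nM biotin-H3K9 peptide and 20 µM SAM. Monomethyl-H3K9 detected by AlphaScreen using anti-H3K9me1 antibody.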
12-LOX inh = ALOX12 (human) lipoxygenase inhibition; hit rate 1.1% among 580,000; purified 12hLO, xylenol orange hydroperoxide absorbance; Potency, µM (titrated, usually from 108 µM), inactives show at the highest dose activity change, negative = inhibition, usual class: inhibitors; also: % is scaled to controls: 0 for no effect and ±100 for the full control effect
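Purified human 12hLO (150 nM final) in 25 mM Hepes, 0.01% Triton X-100, pH 7.0 was preincubated 15 min at room temperature with compound. Then 40 uM arachidonic acid was added, 30 min. Hydroperoxide was read by Fe-XO absorbance ratio 573/405 nm.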
HP1b chromo inh = HP1-beta chromodomain-methylated histone interaction inhibition; AID 540317; Potency, µM (doses to about 114 µM), for inactives: at the top dose activity change, negative = inhibition, usual class: inhibitors; AlphaScreen HP1-beta / biotin-H3K9me3 peptide binding; P83916; hit rate 0.56% among 390,000; also: nearly all actives have a fitted effect of over 70% in size
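AlphaScreen: HP1-beta (50 nM) preformed 30 min with biotin-H3(1-18)K9me3 peptide (50 nM) in PBS pH 7.4, 0.01% Tween-20. Compound added for 30 min at RT, then streptavidin donor/nickel chelate acceptor beads (10 ug/mL) for 30 min.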
The depositor's hits bear a star; ? = inconclusive; . = no result shown; [ ] = dose if it differs, or a comment. Calls follow the shape of the dose curve; as a rule, active = well fitted curve in the direction sought with a large enough effect; inconclusive = small, poorly fitted or top-dose-only effect, or another doubt; inactive = no such curve, though single readings can be large; an effect the other way counts as inactive or inconclusive. Potency is read from the fitted curve at half-maximal effect.

SMILES	JMJD2A Tudor	BAZ2B block	Sfp PPTase inh	G9a inh	12-LOX inh	HP1b chromo inh
NC(=O)c1ccc[n+](CC(=O)c2ccc(Br)cc2)c1	-22.4%	2.3%	5.9%	-1.1%	-11.3%	48.3%
CCn1cc(S(=O)(=O)N2CCN(c3cccc(OC)c3)CC2)cn1	.	.	.	.	-22.4%	.
O=C(Nc1ccccc1)Nc1ccc2snnc2c1	-13.0%[11.4 µM]	1.4%	-15.1%	9.2%[59 µM]	?	0.4%
CC(C)S(=O)(=O)N1CC[C@H]2C(=O)NCCCCCCN(Cc3ccncc3)[C@@H]2C1	.	.	.	.	21.4%	.
O=C(Oc1cccc2cccnc12)c1cccc(N2C(=O)C3C4CCC(C4)C3C2=O)c1 (stereo unspecified)	70.8µM*	10µM*	44.7µM*	0.794µM*	-4.6%	-4.4%
CC1CCc2c(sc(/N=C/N(C)C)c2C#N)C1 (stereo unspecified)	-30.8%	39.8µM*	4.9%	22.4µM*	-4.8%	-3.7%
Cc1ccc2c(c1)c1c3n2CCN(CCC(=O)O)C3CCC1 (stereo unspecified)	-16.6%	?	10.7%	44.7µM*	12.3%	27.3%
COc1ccc(C2=Nc3cccc4cccc(c34)N2)cc1	-26.7%	-36.8%	12.7%	?	30.9%	-3.6%
NC(=S)NN=Cc1ccc(-c2ccc(S(=O)(=O)Nc3ncccn3)cc2)o1	50.1µM*	.	.	.	?	?
Cc1cccc2nc(CNC(=O)c3cc(COc4ccc(F)cc4F)on3)cn12	.	.	.	.	80.1%	.
Cc1cc(C)cc(OC(=O)c2snnc2C)c1	62.3%	36.5%	.	-45.9%[59 µM]	-18.9%	79.4%
CCn1nc(C(=O)N2CCN(CC(=O)NC3CC3)CC2)c2ccccc2c1=O	.	.	.	.	17.5%	.
S=C(NCCCCCCNC(=S)Nc1cccc(Cl)c1)Nc1cccc(Cl)c1	.	.	.	.	15.8µM*	.
Nc1nc(Nc2ccccc2F)nc(-c2cc3ccccc3o2)n1	.	.	.	.	-27.6%	.
CSc1cccc(NC(=O)c2[nH]c(C)c(C(C)=O)c2C)c1	-19.0%	50.1µM*	-6.5%	?	-1.3%	?
Cc1sc2ncnc(SCc3ccc(C(=O)O)cc3)c2c1C	-7.5%	-15.1%	-5.4%	44.7µM*	-12.7%	48.9%
O=C1c2c(nc(COc3ccc(F)cc3F)n2Cc2ccccc2)NCCN1CC1CC1	.	.	.	.	0.9%[176 µM]	.
O=C(NCc1ccccc1)c1ccc2c(c1)OCCN(C1CCC1)C2	.	.	.	.	-7.6%[176 µM]	.
CN(C)c1ccc(C(=S)NCc2ccco2)cc1	?	?	14.1µM*	?	?	?
O=C(c1cc(=O)[nH]c2ccccc12)N(Cc1nnc(-c2ccccc2Cl)o1)C1CC1	-6.5%	7.7%	.	50.1µM*	-22.5%	43.0%
O=C(NCc1ccc(/C=c2\sc3n(c2=O)CCN=3)o1)C(=O)Nc1ccccc1	.	?	22.4µM*	50.1µM*	.	.
CCNc1cc2c(cc1O)CCC1C2CCC2(C)C(O)CCC12 (stereo unspecified)	89.1µM*	.	.	.	?	?
COCCSc1ccccc1C(=O)Nc1cc(C)cc(C)c1	0.6%	0.0%	?	4.47µM*	?	51.8%
CCNc1nnc(SCC(=O)c2cc(C)n(C3CC3)c2C)s1	-33.1%	-9.9%	.	50.1µM*	-12.3%	7.3%
Cn1c(SCC(=O)c2ccccc2)nnc1-c1ccccn1	-8.8%	79.4µM*	9.5%	-1.7%	0.0%	38.4%
OC(C#CCN1CCOCC1)c1ccccc1 (stereo unspecified)	.	.	.	.	24.5%	.
O=c1c2c3c(sc2nc2n1CCCS2)CCCC3	-11.4%	5.4%	-12.0%	-6.5%[12.7 µM]	-1.3%	35.7%
N#CCC(=O)N/N=C/c1coc2ccccc2c1=O	-4.7%	0.3%	-6.3%	.	215.2%	24.1%
Cc1c(C)n(Cc2ccccc2)c2ccc(C(=O)N3CCN(c4ccccc4)CC3)cc12	14.1µM*	?	.	?	?	?
CC(=O)Oc1ccc(C(=O)O)cc1OC(C)=O	-0.6%	?	-18.4%	11.6%[59 µM]	2.5%	47.9%
